Out of some 290,000 compounds screened, about 3,000 (1%) were called active. Rule as the data show it: active = inhibition mostly above about 36% (no sharp cut-off); inactive = mostly below about 34%. Only a selection was taken, and actives are over-represented in it overall.

A short description of the assay: inhibition of NOD1-driven NF-kB reporter – cell-based, luminescence, uHTS, primary screen (AID 1578).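 Also: HEK-293T reporter cells stimulated with the NOD1 agonist gamma-tri-DAP.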 As to conditions: NOD1-driven NF-kB luciferase reporter cells, at 4 µM, active compounds read high. For orientation: A reporter such as luciferase makes a cellular process visible.
As to `O=C(Cc1ccccc1)NNC(=O)Nc1ccccc1`, the inhibition was -23.5% (inactive).
On to `Cc1sc2ncnc(N3CCC(C(=O)NNC(=O)c4ccccc4Cl)CC3)c2c1C`, for which the inhibition is 5.2% (inactive).
Consider `Cc1cccc(C)c1N1CCN(c2nc(N(C)C)oc(=O)c2C#N)CC1`, for which the inhibition was 18.2% (inactive).
`CC(C)CCN1C(=O)c2ccccc2C1C(=O)NCc1cccnc1` (stereo not drawn): the inhibition was 7.5% (inactive).
For `COc1ccc(/C=N/NC(=O)C2C3CCCCC32C)cc1OC` (stereo not drawn), the inhibition was 47.1% (active).
For `CCCNC(=O)CN1C(=O)COc2ccc(S(=O)(=O)N3CCCCCC3)cc21`, the inhibition is -13.3% (inactive).
`CN1CCC(N(C)S(=O)(=O)c2ccc(NC(=O)COc3ccc(F)cc3Cl)cc2)CC1`: the inhibition is -16.5% (inactive).
As for `Cc1cccc(C)c1NC(=O)c1ccc(-c2ccc(Cl)cc2Cl)o1`, the inhibition was 73.6% (active).
`COc1ccc(S(=O)(=O)N2Cc3ccccc3CC2C(=O)N2CCOCC2)cc1` (stereo not drawn): the inhibition is 3.2% (inactive).
With `Nc1cc(-c2ccc(Br)cc2)nn1Cc1ccccc1`, the inhibition was 46.7% (active).
For the molecule `CCn1c(C)nc2cc(-c3nc4n(n3)Cc3ccccc3-4)ccc21`, the inhibition is 94% (active).
In the case of `CS(=O)(=O)N(CC(=O)N/N=C/c1ccc(OCC(=O)N2CCOCC2)cc1)c1ccccc1Cl`, the inhibition was -22.8% (inactive).
The figure for `CCNC(=S)N1CCN(c2ccc([N+](=O)[O-])cc2)CC1` is 16% (inactive); for `CN1C(CC(=O)Nc2ccc(Br)cc2)c2ccccc2CC1(C)C` (stereo not drawn) it is 92.6% (active); for `C[C@@H]1ON(C2CCCCC2)[C@H]2c3nc4ccccc4n3C[C@@H]12` it is -10.2% (inactive).
`CC1Cc2cc(S(=O)(=O)N3CCC(C(N)=O)CC3)ccc2N1C(=O)C1CC1` (stereo not drawn): the inhibition was -42.9% (inactive).
In the case of `Cc1cccc(N=Nc2ccc(O)c3ncccc23)c1`, the inhibition is 108% (active).
Consider `CCOC(=O)c1sc(NC(=O)C(C)Sc2nnc(N)s2)nc1C` (stereo not drawn), for which the inhibition was -12.9% (inactive).
The figure for `CCOc1cccc(-c2cc(C(=O)Nc3ccon3)c3ccccc3n2)c1` is -14% (inactive); for `CCOC(=O)C1CCN(S(=O)(=O)c2c(Cl)ccc3nonc23)CC1` it is 102% (active); for `Cc1ccc(NC(=O)COc2ncnc3cc([N+](=O)[O-])ccc23)cc1S(=O)(=O)N1CCOCC1` it is -14.7% (inactive).
For the molecule `COc1ccc(-n2c(-c3ccc(Cl)cc3)c[n+]3c2CCc2ccccc2-3)cc1`, the inhibition was 20.5% (inactive).
With `Cc1cc(C(=O)CCl)c(C)n1-c1ccon1`, the inhibition is 28.2% (inactive).
Take `N#C/C(=C(/O)c1ccc(Br)s1)c1nc2ccccc2[nH]1`: the inhibition is 9.1% (inactive).
As for `O=C(NC(=S)Nc1cccc2[nH]ncc12)c1ccccc1`, the inhibition is 68.4% (active).
Take `COCc1cc(C)nc(SCc2ccc([N+](=O)[O-])cc2)c1C#N`: the inhibition is 9.9% (inactive).
`CCC1CCC(C(=O)NC(C(=O)NCCN2CCOCC2)C(C)C)CC1` (stereo not drawn): the inhibition is -24.4% (inactive).
On to `NNc1nc(-c2ccccc2)cc(-c2ccccc2O)n1`, for which the inhibition is 3.5% (inactive).
As for `Cc1ccc(C)c(SCC(=O)NNC(=O)c2ccccc2)c1`, the inhibition is -14.3% (inactive).
Turning to `Cc1cccc(C(P(=O)(c2ccccc2)c2ccccc2)P(=O)(c2ccccc2)c2ccccc2)n1`, the inhibition was -2.9% (inactive).
In the case of `COc1ccc2[nH]cc(C(=O)CN3CCN(C/C=C/c4ccccc4)CC3)c2c1`, the inhibition is -1.2% (inactive).
Regarding `Cc1[nH]n(-c2ccccc2)c(=O)c1/C=N/N1C(=O)c2cccc3cccc(c23)C1=O`, the inhibition was -49.6% (inactive).
Regarding `O=C(COc1ccc2ccc(=O)oc2c1)Nc1cccnc1`, the inhibition is -31.3% (inactive).

In general, inhibition refers to the drop in the measured response relative to a control, in per cent.

For the origin of these results see PubChem BioAssay AID1578 (Sanford-Burnham Center for Chemical Genomics, 2009).
